# Legend:
# Assay in all cases: DAPPL (digital affinity profiling via proximity ligation, sequencing); 10 mM Tris-HCl pH 7.5, 50 mM NaCl, 1 mM DTT, 4% glycerol, room temperature, 30 min; GST-TFs on glutathione beads, 16-mer random dsDNA library, 0.1% formaldehyde crosslink after washing; high values mean tight binding
# Details in all cases: protein: recombinant; tags: N-terminal GST; dsDNA, one strand shown
# ERF = molecular target: T1, ERF (Homo sapiens, UniProt P50548 1-548)
# T1 sequence: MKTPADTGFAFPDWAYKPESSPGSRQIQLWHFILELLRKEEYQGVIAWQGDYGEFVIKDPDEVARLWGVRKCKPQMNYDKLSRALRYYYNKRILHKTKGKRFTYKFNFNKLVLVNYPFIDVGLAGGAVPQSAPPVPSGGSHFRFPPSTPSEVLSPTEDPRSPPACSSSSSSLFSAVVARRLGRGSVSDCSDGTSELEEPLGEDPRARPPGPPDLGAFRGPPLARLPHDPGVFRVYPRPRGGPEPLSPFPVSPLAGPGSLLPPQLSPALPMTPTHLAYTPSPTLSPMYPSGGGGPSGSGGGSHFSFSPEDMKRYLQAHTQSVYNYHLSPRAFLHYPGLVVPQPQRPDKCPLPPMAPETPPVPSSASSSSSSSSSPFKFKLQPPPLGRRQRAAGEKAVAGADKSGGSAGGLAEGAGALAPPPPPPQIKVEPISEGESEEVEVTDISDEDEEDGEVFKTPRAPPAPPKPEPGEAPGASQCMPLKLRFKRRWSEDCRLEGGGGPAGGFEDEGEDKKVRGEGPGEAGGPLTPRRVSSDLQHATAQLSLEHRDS
# Method in brief: (§1)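 Yeast served to express human transcription factors as GST fusions, which were then captured on glutathione beads and labelled with DNA barcodes. Pooled with a tag-only sample, they were incubated with 200 nmole of a 16-mer random double-stranded DNA library for 30 min at room temperature in Tris/NaCl/DTT/glycerol buffer, washed, crosslinked with 0.1% formaldehyde, ligated by proximity, amplified by PCR and sequenced. Dividing each hexamer's read frequency for a factor by its frequency for the tag-only sample gives the binding signal.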
# ETV3L = molecular target: T2, ETV3L (Homo sapiens, UniProt Q6ZN32 1-361)
# T2 sequence: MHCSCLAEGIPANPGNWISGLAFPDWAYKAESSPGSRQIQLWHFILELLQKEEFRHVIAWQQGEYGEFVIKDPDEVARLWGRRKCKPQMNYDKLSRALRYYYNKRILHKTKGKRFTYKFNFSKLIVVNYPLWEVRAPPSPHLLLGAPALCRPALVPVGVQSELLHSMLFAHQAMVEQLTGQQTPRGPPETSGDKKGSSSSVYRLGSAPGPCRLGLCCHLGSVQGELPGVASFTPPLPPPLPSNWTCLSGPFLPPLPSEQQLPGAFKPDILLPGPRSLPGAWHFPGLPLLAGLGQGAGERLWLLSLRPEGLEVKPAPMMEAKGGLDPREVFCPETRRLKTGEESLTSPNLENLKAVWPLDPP
# Method in brief: as §1
# ETS2 = molecular target: T3, ETS2 (Homo sapiens, UniProt P15036 1-469)
# T3 sequence: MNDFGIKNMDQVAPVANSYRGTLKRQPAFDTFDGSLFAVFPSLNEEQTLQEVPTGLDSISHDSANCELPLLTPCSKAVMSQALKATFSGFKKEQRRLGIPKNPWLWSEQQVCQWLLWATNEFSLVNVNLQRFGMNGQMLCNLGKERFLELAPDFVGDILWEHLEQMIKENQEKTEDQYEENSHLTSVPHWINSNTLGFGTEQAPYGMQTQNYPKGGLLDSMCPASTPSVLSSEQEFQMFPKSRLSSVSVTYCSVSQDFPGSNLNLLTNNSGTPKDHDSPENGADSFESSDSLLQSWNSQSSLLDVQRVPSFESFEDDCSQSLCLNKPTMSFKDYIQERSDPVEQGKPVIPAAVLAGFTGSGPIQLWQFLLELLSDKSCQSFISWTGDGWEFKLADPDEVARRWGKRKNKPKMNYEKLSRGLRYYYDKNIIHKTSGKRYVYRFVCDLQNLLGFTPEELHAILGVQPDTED
# Method in brief: as §1
# SPDEF = molecular target: T4, SPDEF (Homo sapiens, UniProt O95238 1-335)
# T4 sequence: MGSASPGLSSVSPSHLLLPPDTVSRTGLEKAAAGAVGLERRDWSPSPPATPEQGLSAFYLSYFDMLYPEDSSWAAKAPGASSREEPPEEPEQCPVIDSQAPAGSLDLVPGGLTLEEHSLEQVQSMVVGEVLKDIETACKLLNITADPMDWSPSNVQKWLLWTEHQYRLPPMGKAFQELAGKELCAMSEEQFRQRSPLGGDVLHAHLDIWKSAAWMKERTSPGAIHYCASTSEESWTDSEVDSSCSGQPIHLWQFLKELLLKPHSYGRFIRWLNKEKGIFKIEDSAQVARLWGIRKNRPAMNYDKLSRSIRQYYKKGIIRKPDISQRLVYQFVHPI
# Method in brief: as §1
# ETV7 = molecular target: T5, ETV7 (Homo sapiens, UniProt Q9Y603 1-341)
# T5 sequence: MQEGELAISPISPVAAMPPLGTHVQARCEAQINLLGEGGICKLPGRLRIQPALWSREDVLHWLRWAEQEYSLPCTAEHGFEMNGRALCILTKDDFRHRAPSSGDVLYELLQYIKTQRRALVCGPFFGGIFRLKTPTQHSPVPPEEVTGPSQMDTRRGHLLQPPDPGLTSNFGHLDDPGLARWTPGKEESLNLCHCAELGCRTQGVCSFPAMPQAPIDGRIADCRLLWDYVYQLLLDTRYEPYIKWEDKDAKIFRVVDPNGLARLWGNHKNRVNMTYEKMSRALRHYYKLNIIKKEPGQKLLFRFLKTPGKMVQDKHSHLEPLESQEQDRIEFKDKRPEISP
# Method in brief: as §1
# ELF5 = molecular target: T6, ELF5 (Homo sapiens, UniProt Q9UKW6-2 1-255)
# T6 sequence: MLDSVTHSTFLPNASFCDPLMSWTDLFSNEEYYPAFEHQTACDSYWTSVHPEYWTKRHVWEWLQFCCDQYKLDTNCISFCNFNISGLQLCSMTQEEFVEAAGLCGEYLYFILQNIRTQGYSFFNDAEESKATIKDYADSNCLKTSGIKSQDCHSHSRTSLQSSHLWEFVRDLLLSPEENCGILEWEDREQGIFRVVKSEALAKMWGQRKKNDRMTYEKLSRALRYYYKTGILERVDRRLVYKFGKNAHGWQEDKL
# Method in brief: as §1
# ETV3 = molecular target: T7, ETV3 (Homo sapiens, UniProt P41162-2 1-143)
# T7 sequence: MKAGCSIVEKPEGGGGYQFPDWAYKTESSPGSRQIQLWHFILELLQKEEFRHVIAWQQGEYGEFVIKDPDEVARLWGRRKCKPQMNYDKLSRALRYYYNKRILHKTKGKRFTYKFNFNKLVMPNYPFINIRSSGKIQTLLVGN
# Method in brief: as §1
# ETV6 = ETV6 (Homo sapiens, UniProt P41212 1-452)
# Method in brief: as §1
# Sequence of ETV6 (P41212 whole entry): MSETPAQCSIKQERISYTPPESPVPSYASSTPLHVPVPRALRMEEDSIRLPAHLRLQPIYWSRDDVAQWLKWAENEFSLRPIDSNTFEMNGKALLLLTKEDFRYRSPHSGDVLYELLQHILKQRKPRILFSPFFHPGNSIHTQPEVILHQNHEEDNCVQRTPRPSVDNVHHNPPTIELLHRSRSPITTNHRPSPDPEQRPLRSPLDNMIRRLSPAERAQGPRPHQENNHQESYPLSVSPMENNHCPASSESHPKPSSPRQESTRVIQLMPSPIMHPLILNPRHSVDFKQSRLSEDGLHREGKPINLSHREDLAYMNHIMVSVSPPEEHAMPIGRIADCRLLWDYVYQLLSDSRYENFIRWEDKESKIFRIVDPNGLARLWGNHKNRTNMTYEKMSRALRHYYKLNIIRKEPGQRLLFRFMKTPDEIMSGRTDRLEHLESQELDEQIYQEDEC
Sequence,binding signal (ERF),binding signal (ETV3L),binding signal (ETS2),binding signal (SPDEF),binding signal (ETV7),binding signal (ELF5),binding signal (ETV3),binding signal (ETV6)
AAAACA,"1.26 fold enrichment (6-mer frequency, TF over GST control)","1.32 fold enrichment (6-mer frequency, TF over GST control)","1.38 fold enrichment (6-mer frequency, TF over GST control)","1.29 fold enrichment (6-mer frequency, TF over GST control)","1.34 fold enrichment (6-mer frequency, TF over GST control)","1.34 fold enrichment (6-mer frequency, TF over GST control)","1.31 fold enrichment (6-mer frequency, TF over GST control)","1.27 fold enrichment (6-mer frequency, TF over GST control)"
CCTAGC,"1.26 fold enrichment (6-mer frequency, TF over GST control)","1.09 fold enrichment (6-mer frequency, TF over GST control)","1.11 fold enrichment (6-mer frequency, TF over GST control)","1.21 fold enrichment (6-mer frequency, TF over GST control)","1.18 fold enrichment (6-mer frequency, TF over GST control)","1.06 fold enrichment (6-mer frequency, TF over GST control)","1.16 fold enrichment (6-mer frequency, TF over GST control)","1.15 fold enrichment (6-mer frequency, TF over GST control)"
TCACGT,"1.28 fold enrichment (6-mer frequency, TF over GST control)","1.22 fold enrichment (6-mer frequency, TF over GST control)","1.2 fold enrichment (6-mer frequency, TF over GST control)","1.15 fold enrichment (6-mer frequency, TF over GST control)","1.22 fold enrichment (6-mer frequency, TF over GST control)","1.19 fold enrichment (6-mer frequency, TF over GST control)","1.19 fold enrichment (6-mer frequency, TF over GST control)","1.24 fold enrichment (6-mer frequency, TF over GST control)"
TACAGA,"1.13 fold enrichment (6-mer frequency, TF over GST control)","1.04 fold enrichment (6-mer frequency, TF over GST control)","1.14 fold enrichment (6-mer frequency, TF over GST control)","1.16 fold enrichment (6-mer frequency, TF over GST control)","1.18 fold enrichment (6-mer frequency, TF over GST control)","1.11 fold enrichment (6-mer frequency, TF over GST control)","1.1 fold enrichment (6-mer frequency, TF over GST control)","1.1 fold enrichment (6-mer frequency, TF over GST control)"
CTACTA,"1.35 fold enrichment (6-mer frequency, TF over GST control)","1.29 fold enrichment (6-mer frequency, TF over GST control)","1.26 fold enrichment (6-mer frequency, TF over GST control)","1.28 fold enrichment (6-mer frequency, TF over GST control)","1.44 fold enrichment (6-mer frequency, TF over GST control)","1.24 fold enrichment (6-mer frequency, TF over GST control)","1.23 fold enrichment (6-mer frequency, TF over GST control)","1.46 fold enrichment (6-mer frequency, TF over GST control)"
TACTAC,"1.3 fold enrichment (6-mer frequency, TF over GST control)","1.41 fold enrichment (6-mer frequency, TF over GST control)","1.34 fold enrichment (6-mer frequency, TF over GST control)","1.34 fold enrichment (6-mer frequency, TF over GST control)","1.47 fold enrichment (6-mer frequency, TF over GST control)","1.36 fold enrichment (6-mer frequency, TF over GST control)","1.29 fold enrichment (6-mer frequency, TF over GST control)","1.38 fold enrichment (6-mer frequency, TF over GST control)"
CTAGCA,"1.21 fold enrichment (6-mer frequency, TF over GST control)","1.28 fold enrichment (6-mer frequency, TF over GST control)","1.18 fold enrichment (6-mer frequency, TF over GST control)","1.16 fold enrichment (6-mer frequency, TF over GST control)","1.33 fold enrichment (6-mer frequency, TF over GST control)","1.12 fold enrichment (6-mer frequency, TF over GST control)","1.18 fold enrichment (6-mer frequency, TF over GST control)","1.18 fold enrichment (6-mer frequency, TF over GST control)"
AACTCT,"1.33 fold enrichment (6-mer frequency, TF over GST control)","1.27 fold enrichment (6-mer frequency, TF over GST control)","1.32 fold enrichment (6-mer frequency, TF over GST control)","1.35 fold enrichment (6-mer frequency, TF over GST control)","1.24 fold enrichment (6-mer frequency, TF over GST control)","1.35 fold enrichment (6-mer frequency, TF over GST control)","1.34 fold enrichment (6-mer frequency, TF over GST control)","1.33 fold enrichment (6-mer frequency, TF over GST control)"
CCAACT,"1.13 fold enrichment (6-mer frequency, TF over GST control)","1.21 fold enrichment (6-mer frequency, TF over GST control)","1.24 fold enrichment (6-mer frequency, TF over GST control)","1.27 fold enrichment (6-mer frequency, TF over GST control)","1.2 fold enrichment (6-mer frequency, TF over GST control)","1.17 fold enrichment (6-mer frequency, TF over GST control)","1.17 fold enrichment (6-mer frequency, TF over GST control)","1.18 fold enrichment (6-mer frequency, TF over GST control)"
TTGTGG,"1.33 fold enrichment (6-mer frequency, TF over GST control)","1.6 fold enrichment (6-mer frequency, TF over GST control)","1.36 fold enrichment (6-mer frequency, TF over GST control)","1.31 fold enrichment (6-mer frequency, TF over GST control)","1.34 fold enrichment (6-mer frequency, TF over GST control)","1.32 fold enrichment (6-mer frequency, TF over GST control)","1.37 fold enrichment (6-mer frequency, TF over GST control)","1.29 fold enrichment (6-mer frequency, TF over GST control)"
CTGGAA,"1.26 fold enrichment (6-mer frequency, TF over GST control)","1.36 fold enrichment (6-mer frequency, TF over GST control)","1.3 fold enrichment (6-mer frequency, TF over GST control)","1.16 fold enrichment (6-mer frequency, TF over GST control)","1.32 fold enrichment (6-mer frequency, TF over GST control)","1.34 fold enrichment (6-mer frequency, TF over GST control)","1.27 fold enrichment (6-mer frequency, TF over GST control)","1.34 fold enrichment (6-mer frequency, TF over GST control)"
AACGAT,"1.29 fold enrichment (6-mer frequency, TF over GST control)","1.19 fold enrichment (6-mer frequency, TF over GST control)","1.22 fold enrichment (6-mer frequency, TF over GST control)","1.14 fold enrichment (6-mer frequency, TF over GST control)","1.17 fold enrichment (6-mer frequency, TF over GST control)","1.19 fold enrichment (6-mer frequency, TF over GST control)","1.24 fold enrichment (6-mer frequency, TF over GST control)","1.25 fold enrichment (6-mer frequency, TF over GST control)"
CTCGTC,"1.4 fold enrichment (6-mer frequency, TF over GST control)","1.24 fold enrichment (6-mer frequency, TF over GST control)","1.46 fold enrichment (6-mer frequency, TF over GST control)","1.35 fold enrichment (6-mer frequency, TF over GST control)","1.46 fold enrichment (6-mer frequency, TF over GST control)","1.32 fold enrichment (6-mer frequency, TF over GST control)","1.34 fold enrichment (6-mer frequency, TF over GST control)","1.46 fold enrichment (6-mer frequency, TF over GST control)"
TAAATG,"1.24 fold enrichment (6-mer frequency, TF over GST control)","1.39 fold enrichment (6-mer frequency, TF over GST control)","1.38 fold enrichment (6-mer frequency, TF over GST control)","1.35 fold enrichment (6-mer frequency, TF over GST control)","1.31 fold enrichment (6-mer frequency, TF over GST control)","1.16 fold enrichment (6-mer frequency, TF over GST control)","1.31 fold enrichment (6-mer frequency, TF over GST control)","1.31 fold enrichment (6-mer frequency, TF over GST control)"
TCACCT,"1.2 fold enrichment (6-mer frequency, TF over GST control)","1.17 fold enrichment (6-mer frequency, TF over GST control)","1.09 fold enrichment (6-mer frequency, TF over GST control)","1.22 fold enrichment (6-mer frequency, TF over GST control)","1.19 fold enrichment (6-mer frequency, TF over GST control)","1.21 fold enrichment (6-mer frequency, TF over GST control)","1.2 fold enrichment (6-mer frequency, TF over GST control)","1.19 fold enrichment (6-mer frequency, TF over GST control)"

# From article PMC7862700, “An all-to-all approach to the identification of sequence-specific readers for epigenetic DNA modifications on cytosine”
